Results: PubChem BioAssay (EPA / NIEHS)
Active and inactive are the calls of the source. Rule for the calls: active = hit-call score of the fitted dose curve at least 0.9, where 1 is the maximum; inactive = score below 0.9.

Key:
Details in all cases: mRNA level, 48 h; actives raise or lower the signal
[1] = read-out: Cytochrome P450 (CYP1A2), CYP1A2 (gene 1544); experiment: LTEA_HepaRG_CYP1A2: Life Technologies and Expression Analysis (LTEA) Assay for Cytochrome P450 (CYP1A2) using HepaRG (AID 2283479);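 for AC50: TaqMan qRT-PCR transcript level normalized to ACTB GAPDH and POLR2A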
Method in brief: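 CYP1A2 transcript measured by TaqMan qRT-PCR against three housekeeping genes after 48-hour chemical exposure of HepaRG cells. Eight-point half-log series topping at 100 uM in 0.5% DMSO, duplicates; gain or loss fitted relative to vehicle.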

[2] = read-out: cysteine-aspartic acid protease (CASP8), CASP8 (gene 841); experiment: LTEA_HepaRG_CASP8: Life Technologies and Expression Analysis (LTEA) Assay for cysteine-aspartic acid protease (CASP8) using HepaRG (AID 2283480)
Method in brief: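 HepaRG, 48 h exposure, duplicate wells; 8 conc, half-log from 100 uM, 0.5% DMSO. Serum-free induction medium. CASP8 mRNA by TaqMan qRT-PCR, norm. ACTB/GAPDH/POLR2A; gain/loss fitted vs DMSO.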

[3] = read-out: Cytochrome P450 (CYP2B6), CYP2B6 (gene 1555); experiment: LTEA_HepaRG_CYP2B6: Life Technologies and Expression Analysis (LTEA) Assay for Cytochrome P450 (CYP2B6) using HepaRG (AID 2283481)
Method in brief: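 CYP2B6 transcript level quantified by qRT-PCR against three housekeeping genes, fitted bidirectionally relative to DMSO. HepaRG cultures received chemicals for 48 h, 8-point half-log series from 100 uM in 0.5% DMSO, duplicate wells, serum-free induction medium.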

[4] = read-out: Cytochrome P450 2C19 (Homo sapiens) (UniProt P33261); experiment: LTEA_HepaRG_CYP2C19: Life Technologies and Expression Analysis (LTEA) Assay for CYP2C19 using HepaRG (AID 2283482)
Method in brief: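 CYP2C19 transcript levels by qRT-PCR, normalized to three housekeeping genes, in HepaRG cells after 48 h chemical exposure. Eight-point half-log series topping at 100 uM, 0.5% DMSO vehicle. Increases and decreases both fitted against DMSO.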

CYP2C8 (gene 1558) = experiment: LTEA_HepaRG_CYP2C8: Life Technologies and Expression Analysis (LTEA) Assay for CYP2C8 using HepaRG (AID 2283483)
Method in brief: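 CYP2C8 mRNA induction or loss, by qRT-PCR normalized to ACTB/GAPDH/POLR2A, is read in HepaRG cells after 48 h treatment. Concentrations run from 100 uM down in half-log dilutions, with 0.5% DMSO as vehicle and baseline.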

CYP2E1 (gene 1571) = experiment: LTEA_HepaRG_CYP2E1: Life Technologies and Expression Analysis (LTEA) Assay for CYP2E1 using HepaRG (AID 2283485)
Method in brief: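 Differentiated HepaRG cells were treated in duplicate for 48 h with chemicals in 0.5% DMSO, from 100 uM downward in half-log dilutions. RNA was then analysed by qRT-PCR for CYP2E1 induction or loss.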

CYP4A11 (gene 1579) = experiment: LTEA_HepaRG_CYP4A11: Life Technologies and Expression Analysis (LTEA) Assay for CYP4A11 using HepaRG (AID 2283486)
Method in brief: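 Readout is CYP4A11 transcript level by qRT-PCR, normalized to three housekeeping genes and fitted bidirectionally against 0.5% DMSO. Human HepaRG cells were treated 48 h, in duplicate, with an 8-point half-log series topping at 100 uM.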

[5] = read-out: Cytochrome P450 3A4 (Homo sapiens) (UniProt P08684); experiment: LTEA_HepaRG_CYP3A4: Life Technologies and Expression Analysis (LTEA) Assay for CYP3A4 using HepaRG (AID 2283487)
Method in brief: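 HepaRG, 48 h exposure, 8-pt CRC from 100 uM (half-log), 0.5% DMSO, duplicates; serum-free induction medium. Readout: CYP3A4 mRNA, qRT-PCR, ACTB/GAPDH/POLR2A normalization. Bidirectional fit vs DMSO.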

[6] = read-out: DNA damage-inducible transcript 3 (DDIT3), DDIT3 (gene 1649); experiment: LTEA_HepaRG_DDIT3: Life Technologies and Expression Analysis (LTEA) Assay for DNA damage-inducible transcript 3 (DDIT3) using HepaRG (AID 2283488)
Method in brief: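 Changes in DDIT3 transcript, in either direction relative to 0.5% DMSO vehicle, were quantified by TaqMan qRT-PCR after 48 h chemical exposure of HepaRG cells at 8 concentrations, maximum 100 uM.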

[7] = read-out: Pro-epidermal growth factor (Homo sapiens) (UniProt P01133); experiment: LTEA_HepaRG_EGF: Life Technologies and Expression Analysis (LTEA) Assay for Epidermal growth factor (EGF) using HepaRG (AID 2283489)
Method in brief: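 EGF transcript measured by Fluidigm TaqMan qRT-PCR with three housekeeping genes for normalization, 48 h after dosing HepaRG cultures in duplicate (top 100 uM, half-log steps, 0.5% DMSO vehicle). Gain or loss relative to DMSO fitted.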

[8] = read-out: Early growth response protein 1 (EGR1) transcription factor, EGR1 (gene 1958); experiment: LTEA_HepaRG_EGR1: Life Technologies and Expression Analysis (LTEA) Assay for Early growth response protein 1 (EGR1) transcription factor using HepaRG (AID 2283490)
Method in brief: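 Read-out is EGR1 mRNA level by qRT-PCR, normalized to three housekeeping genes and analysed for gain or loss of signal against 0.5% DMSO. Source cells: human HepaRG, treated 48 h at up to 100 uM in half-log dilutions.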

[9] = read-out: Ezrin (EZR), EZR (gene 7430); experiment: LTEA_HepaRG_EZR: Life Technologies and Expression Analysis (LTEA) Assay for Ezrin (EZR) using HepaRG (AID 2283491)
Method in brief: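 Read-out is EZR transcript level by qRT-PCR, normalized to three housekeeping genes and fitted bidirectionally against the DMSO control. Human HepaRG cells received test chemicals for 48 h at eight half-log concentrations up to 100 uM in 0.5% DMSO.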

[10] = read-out: Cytochrome P450 3A7 (Homo sapiens) (UniProt P24462); experiment: LTEA_HepaRG_CYP3A7: Life Technologies and Expression Analysis (LTEA) Assay for CYP3A7 using HepaRG (AID 2283492)
Method in brief: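 CYP3A7 transcript measured by qRT-PCR (ACTB, GAPDH, POLR2A normalization) after 48 h chemical exposure of HepaRG cells in duplicate. Eight half-log concentrations, maximum 100 uM, 0.5% DMSO vehicle; bidirectional curve fitting against DMSO baseline.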

CYP3A5 (gene 1577) = experiment: LTEA_HepaRG_CYP3A5: Life Technologies and Expression Analysis (LTEA) Assay for CYP3A5 using HepaRG (AID 2283493)
Method in brief: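 mRNA induction or loss of CYP3A5 assessed in HepaRG after 48 h dosing, 100 uM top concentration, duplicate wells; TaqMan qRT-PCR with ACTB, GAPDH, POLR2A normalization; 0.5% DMSO as negative control.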

[11] = read-out: Fatty Acid-Binding Protein 1 (FABP1), FABP1 (gene 2168); experiment: LTEA_HepaRG_FABP1: Life Technologies and Expression Analysis (LTEA) Assay for Fatty Acid-Binding Protein 1 (FABP1) using HepaRG (AID 2283494)
Method in brief: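 HepaRG, 48 h post-plating switched to serum-free induction medium, then dosed 48 h (duplicate, 8 pts, ≤100 uM, 0.5% DMSO). RNA → Fluidigm TaqMan qRT-PCR, FABP1 normed to ACTB/GAPDH/POLR2A. Bidirectional curve fit vs DMSO.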

[12] = read-out: Cytochrome P450 4A22 (Homo sapiens) (UniProt Q5TCH4); experiment: LTEA_HepaRG_CYP4A22: Life Technologies and Expression Analysis (LTEA) Assay for Cytochrome P450 4A22 (CYP4A22) using HepaRG (AID 2283495)
Method in brief: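 Gene expression measured by qRT-PCR against three housekeeping genes (ACTB, GAPDH, POLR2A), with gain or loss fitted relative to 0.5% DMSO vehicle. HepaRG cultures received 48 h chemical treatment, top concentration 100 uM, half-log steps, duplicate wells.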

[13] = read-out: Cytochrome P450 7A1 (Homo sapiens) (UniProt P22680); experiment: LTEA_HepaRG_CYP7A1: Life Technologies and Expression Analysis (LTEA) Assay for Cytochrome P450 7A1 (CYP7A1) using HepaRG (AID 2283496)
Method in brief: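 Gene expression endpoint in human HepaRG liver cells treated for 48 h with test chemicals (up to 100 uM, 0.5% DMSO). Values come from bidirectional concentration-response fitting versus DMSO.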

[14] = read-out: Glutathione S-Transferase (GSTA2), GSTA2 (gene 2939); experiment: LTEA_HepaRG_GSTA2: Life Technologies and Expression Analysis (LTEA) Assay for Glutathione S-Transferase (GSTA2) using HepaRG (AID 2283497)
Method in brief: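 HepaRG, 48 h dosing, 8-pt half-log CRC from 100 uM, 0.5% DMSO vehicle, n=2; RNA → Fluidigm TaqMan qRT-PCR; GSTA2 vs ACTB/GAPDH/POLR2A; gain/loss fit vs DMSO.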

[15] = read-out: Glutamate-cysteine ligase catalytic (GCLC), GCLC (gene 2729); experiment: LTEA_HepaRG_GCLC: Life Technologies and Expression Analysis (LTEA) Assay for Glutamate-cysteine ligase catalytic (GCLC) using HepaRG (AID 2283498)
Method in brief: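 Read-out is GCLC transcript level by Fluidigm-based TaqMan qRT-PCR, normalized to three housekeeping genes and fitted in both directions relative to 0.5% DMSO. Human HepaRG cells received chemicals for 48 h, up to 100 uM.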

CYP2C9 (gene 1559) = experiment: LTEA_HepaRG_CYP2C9: Life Technologies and Expression Analysis (LTEA) Assay for CYP2C9 using HepaRG (AID 2283484)
Method in brief: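 Cells plated 48 h, switched to serum-free induction medium, then treated in duplicate for 48 h at eight concentrations (max 100 uM, 0.5% DMSO). RNA then analysed by qRT-PCR for CYP2C9; curves fitted in both directions relative to DMSO.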

Measured: AC50

Cytochrome P450 2C19 (Homo sapiens), sequence (P33261 whole entry, looked up): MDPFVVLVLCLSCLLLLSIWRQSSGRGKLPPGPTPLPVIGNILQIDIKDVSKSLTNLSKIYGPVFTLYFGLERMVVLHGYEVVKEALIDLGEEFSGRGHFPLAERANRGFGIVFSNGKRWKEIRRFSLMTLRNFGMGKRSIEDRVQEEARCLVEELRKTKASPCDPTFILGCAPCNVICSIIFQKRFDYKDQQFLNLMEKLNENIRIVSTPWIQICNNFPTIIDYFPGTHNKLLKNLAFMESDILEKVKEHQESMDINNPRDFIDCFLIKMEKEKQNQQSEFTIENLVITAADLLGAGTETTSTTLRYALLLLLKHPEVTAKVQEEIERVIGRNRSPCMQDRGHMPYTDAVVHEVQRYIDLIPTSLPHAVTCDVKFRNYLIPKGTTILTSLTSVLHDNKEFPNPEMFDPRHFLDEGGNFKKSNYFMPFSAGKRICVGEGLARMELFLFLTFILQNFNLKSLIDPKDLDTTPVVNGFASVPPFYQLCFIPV
Cytochrome P450 3A7 (Homo sapiens), sequence (P24462 whole entry, looked up): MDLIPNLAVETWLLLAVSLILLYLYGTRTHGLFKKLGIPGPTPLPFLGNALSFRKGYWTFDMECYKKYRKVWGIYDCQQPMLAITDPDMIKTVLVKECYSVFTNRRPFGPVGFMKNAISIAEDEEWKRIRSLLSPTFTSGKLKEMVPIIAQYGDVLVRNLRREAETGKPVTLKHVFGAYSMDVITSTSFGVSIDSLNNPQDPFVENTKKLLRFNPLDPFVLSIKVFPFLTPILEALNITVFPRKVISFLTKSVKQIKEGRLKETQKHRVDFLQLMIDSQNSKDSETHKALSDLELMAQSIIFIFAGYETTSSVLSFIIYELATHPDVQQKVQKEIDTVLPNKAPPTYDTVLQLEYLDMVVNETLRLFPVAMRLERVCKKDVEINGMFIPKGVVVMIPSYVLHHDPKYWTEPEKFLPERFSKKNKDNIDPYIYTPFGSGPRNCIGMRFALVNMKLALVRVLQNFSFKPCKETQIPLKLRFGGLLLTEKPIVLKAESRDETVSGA
Cytochrome P450 3A4 (Homo sapiens), sequence (P08684 whole entry, looked up): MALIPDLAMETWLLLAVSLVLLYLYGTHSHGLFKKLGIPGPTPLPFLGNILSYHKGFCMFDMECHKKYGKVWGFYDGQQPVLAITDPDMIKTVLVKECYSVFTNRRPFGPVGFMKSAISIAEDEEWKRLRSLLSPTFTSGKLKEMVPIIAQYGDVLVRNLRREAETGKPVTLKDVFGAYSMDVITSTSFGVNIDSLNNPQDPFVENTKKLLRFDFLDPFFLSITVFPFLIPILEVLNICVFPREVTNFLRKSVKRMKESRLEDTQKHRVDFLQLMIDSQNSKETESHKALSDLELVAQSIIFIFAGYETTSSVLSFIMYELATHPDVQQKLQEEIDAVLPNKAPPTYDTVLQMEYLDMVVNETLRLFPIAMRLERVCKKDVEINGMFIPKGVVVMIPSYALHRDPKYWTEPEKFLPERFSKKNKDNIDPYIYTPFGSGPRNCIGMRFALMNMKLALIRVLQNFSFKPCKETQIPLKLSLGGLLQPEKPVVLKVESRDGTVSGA

CC(=O)OC[C@H]1O[C@@](COC(C)=O)(O[C@H]2O[C@H](COC(C)=O)[C@@H](OC(C)=O)[C@H](OC(C)=O)[C@H]2OC(C)=O)[C@@H](OC(C)=O)[C@@H]1OC(C)=O
not listed: CYP2C9 (gene 1559)
inactive: all other assays above

COC(=O)c1ccccc1O
not listed: [10] | [11] | CYP2C9 (gene 1559)
inactive: all other assays above

COCCOCCOCCOC
not listed: [10] | [11] | CYP2C9 (gene 1559)
inactive: all other assays above

Clc1nc(Cl)c(Cl)c(Cl)c1Cl
not listed: [10] | CYP2C9 (gene 1559)
inactive: all other assays above

CCOCCO
not listed: [7] | CYP2C9 (gene 1559)
inactive: all other assays above

CCOc1cccc(-n2cc(C(=O)N3CCN(c4cc(C(=O)O)c5ccccc5c4)CC3)nc2-c2ccc(C)cc2)c1
active: [1] 27.7 µM | [2] 87.9 µM | [3] 26.5 µM | [4] 32.6 µM | CYP2C8 (gene 1558) 25.6 µM | CYP2E1 (gene 1571) 14.7 µM | CYP4A11 (gene 1579) 28.9 µM | [5] 31.1 µM | [6] 12.4 µM | [8] 83.7 µM | CYP3A5 (gene 1577) 80.5 µM | [12] 29.8 µM | [13] 33.6 µM | [14] 32.3 µM | [15] 79.2 µM
inactive: [9] | [10]

CCCN(C1CCN(C(=O)C2CCNCC2)CC1)[C@@H]1CCc2ccc(OC)cc2C1
active: [1] 84.3 µM | [3] 87.9 µM | [4] 86.3 µM | CYP2C8 (gene 1558) 86.5 µM | CYP2E1 (gene 1571) 67.4 µM | CYP4A11 (gene 1579) 90.7 µM | [5] 86.7 µM | [6] 50 µM | [10] 86.4 µM | CYP3A5 (gene 1577) 80.3 µM | [11] 83.5 µM | [12] 88.2 µM | [13] 77.3 µM | [14] 81 µM | [15] 50 µM
inactive: [2] | [7] | [8] | [9]

O=C1OC(=O)C2C3C=CC(C3)C12 (stereo not given)
not listed: CYP2E1 (gene 1571) | [7] | [10] | CYP3A5 (gene 1577) | [11]
inactive: all other assays above

C[C@](N)(Cc1ccc(O)c(O)c1)C(=O)O
not listed: CYP2E1 (gene 1571) | [7] | [10] | [11]
inactive: all other assays above

CC[C@H]1CC[C@H](NCc2cc3c(cc2OC)[C@H]2C[C@H]2C(=O)N3C)[C@H](c2ccccc2)N1
active: [1] 33.8 µM | [3] 11.7 µM | [4] 10.8 µM | CYP2C8 (gene 1558) 11.1 µM | CYP2E1 (gene 1571) 50 µM | CYP4A11 (gene 1579) 81.8 µM | [5] 14.2 µM | [6] 50 µM | CYP3A5 (gene 1577) 50 µM | [12] 76.8 µM
inactive: [2] | [7] | [8] | [9] | [11] | [13] | [14] | [15]

CCCCCCCCCCCCCCCO
not listed: CYP2E1 (gene 1571) | [7] | [10] | [11]
inactive: all other assays above

CNCc1ccc(NC(=O)c2c[nH]c3c2C(=O)CCC3)cc1
active: [1] 73.2 µM
not listed: [7] | CYP2C9 (gene 1559)
inactive: all other assays above

CCn1nc(Cc2ccccc2)cc1C1CCN(C[C@H]2C[C@H](N(C)[C@@H](C(=O)O)C(C)C)C[C@@H]2c2cccc(F)c2)CC1
inactive: [2] | [5] | [8] | [9] | CYP3A5 (gene 1577) | [11] | [15]
active: [1] 79.9 µM | [3] 13.7 µM | [4] 17.6 µM | CYP2C8 (gene 1558) 24.6 µM | CYP2E1 (gene 1571) 20.4 µM | CYP4A11 (gene 1579) 50 µM | [6] 50 µM | [12] 43.5 µM | [13] 13.4 µM | [14] 50 µM
